PINK1 expr mod – modulators of PINK1 expression. 410,000 compounds, 0.2% hits. PINK1 immunofluorescence, high-content cytometry, 24 h. AID 624263. Potency, µM (top dose mostly 76.6 µM), most hits filed as activators; active = well fitted activation curve with a large enough effect; inconclusive = small, poorly fitted or top-dose-only effect; cell line not stated here; note: nearly all actives have a fitted effect of over 65% in size
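Compound titrations (5 concentrations, 24 h) on a stable cell line; DMSO and CCCP controls. Endpoint: fixed-cell PINK1 immunofluorescence with mitochondrial, cell and nuclear markers, scanned by microplate cytometer.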
MLL CXXC-DNA inh – blocks binding of human MLL CXXC domain to DNA. Q03164. MLL-CXXC / FITC-HOXA9 DNA fluorescence polarization. Potency, µM (highest dose often 115 µM), usual class: inhibitors. 290,000 compounds, 0.037% hits; active = well fitted inhibition curve with a large enough effect in the polarisation, with a control signal flat, not every such curve was filed as active; inconclusive = small, poorly fitted or top-dose-only effect, or effect the other way, or a change in a side signal; inactive = no such curve, though single readings can be large or run the other way; the % refers to the polarisation
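Steps: dispense CXXC domain solution (7 uM) → pin compounds or unlabeled HOX-A9 DNA control → 5 min ambient → add FLSN-HOX-A9 solution (50 nM) → spin → 30 min ambient → fluorescence polarization. Tris pH 7.5/NaCl/DTT/BSA buffer.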
Menin-MLL TR inh – menin-MLL binding inhibition, Texas Red mutant peptide; O00255; Menin + Texas Red MLL mutant peptide, fluorescence polarization; Potency, µM (doses to about 61.6 µM), usual class: inhibitors; 270,000 compounds, 0.23% hits; AID 1768; active = well fitted inhibition curve with a large enough effect in the polarisation, with a control signal flat, not every such curve was filed as active; inconclusive = small, poorly fitted or top-dose-only effect, or effect the other way, or a change in a side signal; inactive = no such curve, though single readings can be large or run the other way; the % refers to the polarisation
Target sequence (O00255 whole entry, looked up): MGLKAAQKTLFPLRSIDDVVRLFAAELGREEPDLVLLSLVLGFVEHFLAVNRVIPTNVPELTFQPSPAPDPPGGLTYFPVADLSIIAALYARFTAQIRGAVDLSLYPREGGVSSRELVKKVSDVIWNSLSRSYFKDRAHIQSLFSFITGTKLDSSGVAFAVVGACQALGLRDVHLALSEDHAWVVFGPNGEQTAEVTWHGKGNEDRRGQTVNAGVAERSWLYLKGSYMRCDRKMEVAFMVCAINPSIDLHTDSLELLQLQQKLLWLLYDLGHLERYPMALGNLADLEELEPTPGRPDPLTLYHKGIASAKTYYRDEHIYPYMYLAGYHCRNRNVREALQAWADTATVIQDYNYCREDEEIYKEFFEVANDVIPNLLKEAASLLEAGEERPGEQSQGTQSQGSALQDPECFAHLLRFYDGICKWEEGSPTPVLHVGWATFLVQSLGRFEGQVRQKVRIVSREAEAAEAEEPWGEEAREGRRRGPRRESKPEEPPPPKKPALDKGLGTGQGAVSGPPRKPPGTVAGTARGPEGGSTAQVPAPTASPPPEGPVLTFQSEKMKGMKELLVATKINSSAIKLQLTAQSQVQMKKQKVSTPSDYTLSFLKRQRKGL
Epigenetic reg – epigenetic control regulation, reporter derepression; murine LDR cells, GFP reporter derepression, 30 h; 280,000 compounds, 0.2% hits; AID 1865; Potency, µM (series often up to 53.9 µM), most hits filed as activators; active = well fitted activation curve with a large enough effect; inconclusive = small, poorly fitted or top-dose-only effect; note: nearly all actives have a fitted effect of over 60% in size
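Murine LDR cells bearing a silenced CMV-driven GFP reporter were exposed to compound for 30 h at 37 C. After PBS washes, GFP-positive cells (20-120 um objects) counted by laser-scanning microplate cytometry.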
ClpP mod – qHTS Assay for Activators of ClpP; ATP-dependent Clp protease proteolytic subunit (Bacillus subtilis (strain 168)), P80244; purified B. subtilis ClpP, FRET peptide cleavage, 20 min; Potency, µM (top dose mostly 57.5 µM); 340,000 compounds, 1.9% hits; AID 651965, 2013; active = well fitted falling curve with a large enough effect; inconclusive = small, poorly fitted or top-dose-only effect; inactive = no such curve, though single readings can be large or run the other way; note: the source files actives as falling curves though it sought activators and does not explain the sign; nearly all actives have a fitted effect of over 65% in size
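Buffer: 100 mM Tris/HCl pH8, 100 mM KCl, 0.05% low protease BSA, 2.5% glycerol, 0.01% Tween-20. ClpP 10 microg/mL final; 20 min RT; delta FRET normalized to ADEP and DMSO controls.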
Menin-MLL FL inh – displaces fluorescein MLL peptide from human menin; 290,000 tested, under 10 active; AID 1766; Fluorescence polarization, fluorescein-MLL peptide displacement from menin; FP activity change, % at 61.4 µM; active = well fitted curve in the direction sought with a large enough effect in the polarisation, not every such curve was filed as active; inconclusive = small, poorly fitted or top-dose-only effect, or effect the other way, or a change in a side signal; inactive = no such curve, though single readings can be large or run the other way; the % refers to the polarisation
A number is an active result; - = inactive; ? = inconclusive; . = no result given; ! = not active in a repeat; [ ] = dose if it differs, or a comment. The list is not random: actives were taken first. Their share in the collection is about 1.9%.

SMILES	PINK1 expr mod	MLL CXXC-DNA inh	Menin-MLL TR inh	Epigenetic reg	ClpP mod	Menin-MLL FL inh
COCCc1nc2ccc(C(=O)N(C)Cc3cccc(-n4cccn4)c3)cc2o1	-	-	.	.	-	.
O=C(Cn1cnc2sc(-c3ccccc3)cc2c1=O)NCc1ccco1	-	-	25µM	-	-	-
NS(=O)(=O)c1ccc(NS(=O)(=O)c2ccc(C3CNC(=O)C3)cc2)cc1 (configuration not stated)	-	-	-	.	28.2µM	?
COc1ccc(NC(=O)c2cc(-c3ccc(C)o3)nc3ccccc23)cc1OC	-	-	-	-	3.5µM	-
CCc1ccc2nc(SCC(=O)N3CC(=O)Nc4ccccc43)c(C#N)cc2c1	-	-	-	17.8µM	-	-
COC(=O)c1cc(Cl)c(NC(=O)/C=C/c2ccc(Cl)cc2Cl)cc1OC	14.1µM!	-	-	-	-	-
C[C@@]12CCC=C[C@H]1[C@H](c1ccc(F)c(/C=C/c3ccccc3)c1)N(Cc1ccccc1)C2=O	-	-	.	-	28µM	-
CCN(c1cccc(C)c1)S(=O)(=O)c1c(C)[nH]c(=O)[nH]c1=O	-	-	-	-	-	-
O=[N+]([O-])c1ccc(NCCNCCOc2nonc2-c2ccccc2)c([N+](=O)[O-])c1	-	-	?	-	16µM	-
CC(C)c1ccc(NC(=O)c2cn(C3CCCCC3)c(=O)c3c2c2ccccc2n3C)cc1	-	.	.	-	25µM	.
CCC(C)NC(=O)CCSc1nc(-c2ccc3c(c2)OCO3)cc(C(F)(F)F)n1 (configuration not stated)	-	.	.	-	-	.
COc1cc(/C=C/C(=O)OCC(=O)NC(=O)NC(C)C)cc(S(=O)(=O)N2CCc3ccccc32)c1OC	-	-	-	-	20µM	-
COc1ccc(-c2cnc3c(c2)CCC3(C#N)C#N)cc1	-	-	-	-	15.8µM	-
COC(=O)c1cc(NC(=O)c2cccc(C(F)(F)F)c2)c(=O)oc1C	-	-	-	-	.	-
Cc1nc2nc(-c3ccc(Cl)cc3)cn2nc1C	-	-	.	-	?	-
COC(=O)c1cc2c(ccn2-c2ccc(F)cc2)n1CC(=O)C(C)(C)C	-	-	-	-	25.1µM	-
COc1ccc(-c2nn(-c3ccccc3)cc2CO)cc1OC	-	-	-	-	11µM	-
CN(C)S(=O)(=O)c1ccc(Cl)c(NC(=O)CSc2nc3c(cc2C#N)C(=O)CCC3)c1	-	-	-	25µM	-	-
CCOC(=O)c1cc2cc(OC)ccc2nc1C	-	-	-	-	31.6µM	-
COc1ccccc1-n1cc(CN2CCC3(CCC(CNC(=O)c4ccccc4)O3)CC2)cn1 (configuration not stated)	-	.	.	.	.	.
Cc1ccc(NC(=O)CN2C(=O)N/C(=C/c3cc(C)n(-c4ccc(C(=O)O)cc4)c3C)C2=O)cc1	-	-	-	-	.	?
Clc1ccc(Nc2nc(Nc3ccc(Cl)cc3)nc(N3CCOCC3)n2)cc1	-	.	.	.	-	.
Cc1ccc(C)c(OCC(=O)O/N=C(\N)c2ccccn2)c1	-	-	-	-	-	-
Cc1nc(-c2cn[nH]c2)c2cc(C)oc2n1	-	-	-	-	28µM	-
O=C(c1ccc2ccccc2c1)N1CCN(S(=O)(=O)/C=C/c2ccccc2)CC1	-	-	-	-	.	-
CCN1CCc2c(OCC(=O)N3N=C(c4cccs4)CC3c3ccc(F)cc3)cccc2C1=O (configuration not stated)	-	-	-	-	7.9µM	-
COc1cccc(-c2nc(SCC(=O)Nc3ccc4c(c3)OCCO4)c(-c3ccc(C)cc3)[nH]2)c1	-	.	.	-	28µM	.
Cc1c(C(=O)NCc2ccccc2Cl)sc2nc[nH]c(=O)c12	-	.	.	-	40µM	.
COc1cccc(-c2cc3c(c(OC)c2)OCCN(Cc2cccn2-c2ccccn2)C3)c1	-	.	.	.	.	.
CCOc1ccc(Nc2oc(-c3ccco3)nc2C#N)cc1	-	-	-	-	-	-
